Screens as filed in PubChem BioAssay.
Sampled rows, rich in hits. Any-hit rate of the full collection: about 1.4%.
Mm-Cpn inhibitor – Inhibitors of TCP-1 ring complex (TRiC) of Methanococcus maripaludis (MmCpn): qHTS; AID 504842, 2011; Potency, µM (highest dose often 76.9 µM), for the others: top-dose activity, negative = inhibition, actives largely listed as inhibitors; Chaperonin Mm-Cpn (Methanococcus maripaludis); hit rate 0.031% among 330,000; purified Mm-Cpn ATPase, ADP Transcreener TR-FRET; note: potency is the fitted concentration of half-maximal effect; % is set by controls: 0 for no effect and ±100 for the full control effect; nearly all actives have a fitted effect of over 80% in size
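25 nM Mm-CPN + cpd, 10 min 37°C; + 10 uM ATP, 30 min 37°C; buffer 30 mM Tris pH 7.4, 100 mM KCl, 5 mM MgCl2, 1 mM DTT; Transcreener ADP HTRF detection 30 min RT.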
p53 reactivation – qHTS assay for re-activators of p53 using a Luc reporter | Potency, µM (highest dose often 92.2 µM), for inactives: top-dose activity change, positive = activation, hits mostly activators | hit rate 0.063% among 320,000 | AID 504706, 2011 | H1299 p53-A138V BP100-luciferase reporter, luminescence, 24 h; note: potency is the fitted concentration of half-maximal effect; % of control where 0% means no effect; nearly all actives have a fitted effect of over 45% in size
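H1299 (p53-null), stable ts p53-A138V + BP100-Luc; 1000 cells/well, Opti-MEM/10% FBS; cpd 4 pt, 1:5; 24 h, 37 deg C, 5% CO2; detection reagent 10 min RT; luminescence.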
PINK1 expr mod – A Quantitative High throughput Screen to Identify Chemical Modulators of PINK1 Expression; PINK1 immunofluorescence, high-content cytometry, 24 h; hit rate 0.2% among 410,000; Potency, µM (top dose mostly 76.6 µM), for the others: at the highest dose activation (PINK1 increase), most hits filed as activators; active = well fitted activation curve with a large enough effect; inconclusive = small, poorly fitted or top-dose-only effect; cell line not stated here; note: potency is the fitted concentration of half-maximal effect; % of control where 0% means no effect; nearly all actives have a fitted effect of over 65% in size
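A stable cell line was treated with compounds at 5 concentrations for 24 hours, with CCCP as control. PINK1 levels and mitochondrial localization were measured by immunofluorescence with mitochondrial, cell and nuclear markers after fixation, read by laser-scanning cytometry.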
CCT modulator – High-Throughput Screening for Modulators of Cytosolic Chaperonin Activity. purified chaperonin ATPase assay, HTRF ADP detection, 30 min. activity change, % (test concentration not listed), hits read low. hit rate 0.3% among 360,000; in the data active = activity change below about -30%; note: % is set by controls: 0 for no effect and ±100 for the full control effect
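TRiC at 40 or 20 nM final (batch-dependent) in 30 mM Tris pH 7.4, 100 mM KCl, 5 mM MgCl2, 1 mM DTT, with compound at single 76 uM and 10 uM ATP, 30 min at 37 deg C. ADP detected by HTRF Transcreener, 665/615 ratio.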
12-LOX inh – Primary qHTS assay for inhibitors of human arachidonate 12S-lipoxygenase (ALOX12): Round 2. purified 12hLO, xylenol orange hydroperoxide absorbance. Potency, µM (top dose mostly 108 µM), for the others: top-dose activity change, negative = inhibition, usual class: inhibitors. hit rate 1.1% among 580,000. Polyunsaturated fatty acid lipoxygenase ALOX12 (Homo sapiens), P18054; note: potency is the fitted concentration of half-maximal effect; % is set by controls: 0 for no effect and ±100 for the full control effect
Target sequence (P18054 whole entry, looked up): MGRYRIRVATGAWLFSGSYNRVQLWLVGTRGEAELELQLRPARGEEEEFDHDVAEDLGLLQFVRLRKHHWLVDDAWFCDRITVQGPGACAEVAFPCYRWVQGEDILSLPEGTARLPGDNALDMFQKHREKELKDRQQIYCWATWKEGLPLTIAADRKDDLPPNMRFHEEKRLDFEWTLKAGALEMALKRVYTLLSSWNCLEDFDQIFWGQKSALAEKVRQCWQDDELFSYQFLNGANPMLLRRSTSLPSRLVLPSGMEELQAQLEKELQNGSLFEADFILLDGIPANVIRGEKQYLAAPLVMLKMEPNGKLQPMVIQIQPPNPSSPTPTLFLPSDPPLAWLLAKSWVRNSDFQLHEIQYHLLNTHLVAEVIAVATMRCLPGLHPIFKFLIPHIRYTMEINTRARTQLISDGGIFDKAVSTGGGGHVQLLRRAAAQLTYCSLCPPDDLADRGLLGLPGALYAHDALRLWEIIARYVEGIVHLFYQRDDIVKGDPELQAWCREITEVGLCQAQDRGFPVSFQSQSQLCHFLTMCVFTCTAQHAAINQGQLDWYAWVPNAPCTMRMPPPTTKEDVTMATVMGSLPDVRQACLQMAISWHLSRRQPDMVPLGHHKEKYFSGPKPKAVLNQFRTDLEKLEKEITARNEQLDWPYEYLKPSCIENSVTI
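Purified human 12hLO at 150 nM in 25 mM Hepes, 0.01% Triton X-100, pH 7.0, preincubated 15 min at room temperature with compound. Reaction started with 40 uM arachidonic acid, 30 min at room temperature. Hydroperoxide measured by Fe-xylenol orange, 573/405 nm absorbance ratio.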
ASM inhibitor – Inhibitors of Secretory Acid Sphingomyelinase (S-ASM): qHTS. AID 504937, 2011. placental ASM, HMU-PC fluorogenic substrate, 60 min. hit rate 0.006% among 340,000. Sphingomyelin phosphodiesterase (Homo sapiens), P17405. Potency, µM (top dose mostly 57.5 µM), for the others: at the top dose activity change, negative = inhibition, most hits filed as inhibitors; note: potency is the fitted concentration of half-maximal effect
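qHTS format. ASM enzyme prepared from human placenta hydrolyses the fluorogenic substrate HMU-PC0 (9 uM final) over 60 min at 37 °C after a 10 min compound preincubation.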
* marks the source's active call; other numbers are inactive results; u = inconclusive; x = no result given; [ ] = dose if it differs, or a comment. Unless noted, calls come from the whole dose curve; as a rule, active = well fitted curve in the direction sought with a large enough effect; inconclusive = small, poorly fitted or top-dose-only effect, or another doubt; inactive = no such curve, though single readings can be large; an effect the other way counts as inactive or inconclusive.

SMILES	Mm-Cpn inhibitor	p53 reactivation	PINK1 expr mod	CCT modulator	12-LOX inh	ASM inhibitor
CC1C(=O)N(Cc2cn(Cc3ccco3)nn2)CCS(=O)(=O)N1Cc1ccc(-c2ccc(Cl)c(Cl)c2)cc1 (configuration not stated)	x	x	1%	0	-41%	x
O=C(CC12CC3CC(CC(C3)C1)C2)NC(=S)NCc1ccco1	1%	u	7%	-1	28µM*	-1%
N#Cc1ccc(NC(=O)Nc2cccc(C#N)c2)cc1	-2%	1%	32µM*	-1	0%	-6%
CCCc1cc(=O)oc2cc(C)cc(OC(C)C(=O)NCCCO)c12 (configuration not stated)	x	x	x	x	20%	x
Cc1ccc(-c2nnn(C(C)C(=O)Nc3ccc(C#N)cc3)n2)cc1 (configuration not stated)	x	x	x	x	-23%	x
N=c1sccn1CC(=O)Nc1cccc2ccccc12	1%	-4%	1%	-122*	4%	0%
O=C(NC(=S)Nn1cnnc1)c1ccccc1Br	0%	3%	0%	-1	-26%	6%
COC(=O)C1=C(C)N(Cc2ccc(Br)cc2)C(=S)NC1c1ccccc1 (configuration not stated)	x	x	x	x	40µM*	x
S=C(NCCNc1c(Cl)c(Cl)c(Cl)c(Cl)c1Cl)Nc1ccccc1	x	x	x	x	13µM*	x
COC(=O)C1=C(C)N(Cc2ccccc2)C(=S)N[C@H]1c1cccc(F)c1	-5%	1%	1%	1	u	-12%
CCn1nc(C(=O)OCC(=O)Nc2ccc3c(c2)OC(F)(F)O3)c2ccccc2c1=O	x	x	x	x	-1%	x
COc1ccc(-c2[nH]nc3c2C(c2ccc4c(c2)OCO4)CC(=O)O3)cc1 (configuration not stated)	x	x	x	x	45µM*	x
CCC(C)Sc1cc(C(F)(F)F)c(C(=O)Nc2ccc(Cl)cc2)cn1 (configuration not stated)	1%	2%	18µM*	-2	u	-8%
S=C(Nc1ccc(Oc2ccccc2)cc1)NC1CCCCCC1	2%	14%	u	2	28µM*	2%
CCCCN1C(=O)C(NC(C)=O)c2cc(Br)ccc21 (configuration not stated)	-3%	2%	1%	-1	11%	0%
C/C(=N\NC(=O)c1cccs1)c1cccc(C)c1	x	x	x	x	8%	x
Cc1nnc(-c2ccccc2)o1	0%	1%	2%	-2	-11%	2%
C[S+](=O)([O-])c1ccc(-c2nc(C(=O)N3CCOCC3)n3ccncc23)cc1	x	x	x	x	2%[6.33 µM]	x
CC(C)(C)c1ccc(C(=O)NC(=S)NNC(=O)COc2ccccc2)cc1	0%	u	4%	-1	32µM*	-3%
CC1(c2ccccc2)C=C(c2ccccc2)Oc2ccccc21 (configuration not stated)	x	x	x	x	-5%	x
C=C(C)C(=O)Oc1ccc(N=Nc2ccc(C)cc2)ccc1=O	x	x	u	-6	22µM*	-3%
S=c1[nH]nc(-c2ccco2)n1-c1ccc(Cl)cc1	-23%	4%	0%	1	40µM*	-2%
O=C(Nc1ccc2[nH]c(=O)[nH]c2c1)c1nn(-c2ccccc2)c2c1CCCCC2	x	x	x	x	-47%	x
O=C(Nc1cccc(-c2ccc(N3CCCC3)nn2)c1)Nc1cc(F)ccc1F	x	x	x	x	-13%	x
Cc1nc2cc(NC(=O)COc3cccc(C)c3C)ccc2o1	x	x	x	x	-20%	x
SMILES	Mm-Cpn inhibitor	p53 reactivation	PINK1 expr mod	CCT modulator	12-LOX inh	ASM inhibitor
CCOc1ccc(Nc2nc(C)c(NC(=O)c3cccc(OC)c3)c(Nc3ccc(OCC)cc3)n2)cc1	x	x	1%	x	u	x
O=C1N(Cc2cccnc2)C[C@@H]2C[C@@H](c3cccc(OC4CCCC4)c3)N3CCC[C@@]123	0%	-4%	3%	-51*	u	1%
CN(Cc1ccc(F)cc1F)C(=O)c1cc(Br)ccc1O	x	x	x	x	10µM*	x
O=C1/C(=C/c2ccc(O)c(O)c2)Oc2cc(O)ccc21	-10%	19%	4%	0	11µM*	0%
COc1ccc(NC(=S)NNc2ccc(S(=O)(=O)Nc3ccccc3C(=O)O)cc2[N+](=O)[O-])cc1	2%	1%	2%	-2	7.9µM*	-28%
CN(C)C(=O)[C@@H]1CN(Cc2ccc(F)cc2F)C[C@H]1CO	x	x	x	x	11%	x
COC(=O)COc1cccc(N)c1	x	x	x	x	13µM*	x
CCOC(=O)c1sc2nc(CSc3ccccc3)nc(N3CCCN(C)CC3)c2c1C	1%	-8%	0%	-1	5.6µM*	-2%
O=S(=O)(c1ccc(=S)[nH]c1)N1CCCCC1	1%	1%	0%	0	99%	-1%
CC(C)(C)c1nc2cc(NC(=O)CNC(=O)c3ccco3)ccc2o1	x	x	x	x	-52%	x
Cc1ccc(C(=O)/C=C/c2cc(C)c(O)c(C)c2)o1	x	x	x	x	33%	x
Cc1ccc(S/C=C\C(=O)c2ccccc2)cc1	-1%	u	13µM*	0	16%	7%
COc1ccc(CNc2ncc(-c3ccccc3)n2C)c2ccccc12	-1%	-2%	5%	-3	10µM*	-2%
CCCCCNC(=O)C(c1ccccc1F)n1c(=O)c(-c2ccco2)nc2ccccc21 (configuration not stated)	x	x	x	x	20µM*	x
Oc1nc(Nc2cccc(Cl)c2)sc1/C=C1\C=Nc2ccccc21	1%	7%	11%	3	-20%	-22%
COc1ccc(C(=O)CSc2nnc(-c3ccco3)c(-c3ccco3)n2)cc1	0%	10%	7%	1	20µM*	-9%
C/C(=N\Nc1cccc2cccnc12)c1ccc(C)cc1	1%	11%	9%	-12	u	-3%
CC(=O)c1cccc(NC(=O)C2(c3ccc(C)cc3)CCCC2)c1	x	x	x	x	-20%	x
NC(=S)n1[nH]c(-c2ccc([N+](=O)[O-])cc2)c(N=Nc2cccc(Cl)c2)c1=O	1%	-1%	13µM*	1	u	-6%
Cc1cccc(OCC(=O)Nc2ccccc2C(F)(F)F)c1	1%	23%	0%	-1	12%	-2%
Cc1ccc(CNC(=S)Nc2cc(C(=O)O)ccc2C)cc1	0%	7%	3%	-1	u	2%
CCN1C(=O)[C@H]2[C@@H](c3ccc(-c4cccc(Cl)c4)c(OC)c3)N3CCC[C@@]3(C(=O)OC)[C@H]2C1=O	-2%	0%	3%	-1	50µM*	17%
